From PubChem BioAssay (Tox21)
Results filed as inconclusive are left out. Activity calls are given as the source filed them. Unless noted, the call rests on the fitted dose curve; in most records, active means well fitted curve in the direction sought with a large enough effect in the repeat runs; inconclusive means weak or mixed curves; inactive means no such curve, though single readings can be large; an effect the other way counts as inactive or inconclusive.

Tests used:
[1] = qHTS assay to identify small molecule antagonists of the sonic hedgehog signaling (Shh) pathway (AID 1259369; calls by dose curve; further: nearly all actives have a fitted effect of over 45% in size)
Summary of the method: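 Gli1 transcriptional reporter (firefly Luc) in NIH/3T3 background, conditioned-medium activated. 24hr exposure, luminescence endpoint.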

[2] = target: Estrogen receptor beta (Homo sapiens) (UniProt Q92731); assay: qHTS assay to identify small molecule agonists of the estrogen receptor beta (ER-beta) signaling pathway (AID 1259377; active means well fitted activation curve with a large enough effect in the signal ratio in the repeat runs, not every such curve was filed as active; the % refers to the signal ratio)
Summary of the method: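 Screening used GripTite ER-beta-UAS-bla cells held in 2% charcoal-stripped FBS medium. After overnight (16 hr) compound incubation at 37C, beta-lactamase activity was detected with a FRET substrate by fluorescence.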

[3] = qHTS assay to identify small molecule agonists of the androgen receptor (AR) signaling pathway in the presence of an antagonist - cell viability counter screen (AID 1259379);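 further: MDA-kb2 human breast cancer cells carrying an MMTV luciferase reporter; series mostly up to about 92 µM; nearly all actives have a fitted effect of over 25% in size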
Summary of the method: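 Counter screen for cell viability run in parallel with the AR agonist-mode luciferase assay. MDA-kb2 cells were co-treated with nilutamide (3.0uM final) and compounds, then incubated 16 hr at 37C, and CellTiter-Fluor fluorescence was measured.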

[4] = qHTS assay to identify small molecule agonists of the estrogen receptor beta (ER-beta) signaling pathway - cell viability counter screen (AID 1259380); further: nearly all actives have a fitted effect of over 30% in size
Summary of the method: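 In this qHTS counter screen, HEK293T cells carrying an ER-beta/UAS beta-lactamase reporter, grown in 2% charcoal-stripped FBS, received compound for 16 hr; ATP-based CellTiter-Glo luminescence was then read after 30 min at room temperature.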

[5] = qHTS assay to identify small molecule antagonists of the estrogen receptor beta (ER-beta) signaling pathway - cell viability counter screen (AID 1259382);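 further: HEK293T cells carrying ER-beta-UAS-bla reporter stimulated with estradiol; series mostly up to about 92 µM; nearly all actives have a fitted effect of over 55% in size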
Summary of the method: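 HEK293T ER-beta-UAS-bla, 2% charcoal-stripped FBS; compounds + 1nM E2 16 hr 37C; CellTiter-Glo luminescence, 30 min RT.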

[6] = target: Estrogen receptor (Homo sapiens) (UniProt P03372); assay: qHTS assay to identify small molecule agonists of the estrogen receptor alpha (ER-alpha) signaling pathway in the presence of an antagonist (AID 1259383; calls by dose curve; further: top concentration of the series differs between compounds; nearly all actives have a fitted effect of over 15% in size)
Summary of the method: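 ER-alpha agonism measured under antagonist challenge: 10.0nM ICI-182,780 (final) plus compound, 15 concentrations, 22hr, VM7Luc4E2 ERE-luciferase cells. Read by luminescence.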

[7] = qHTS assay to identify small molecule agonists of the estrogen receptor alpha (ER-alpha) signaling pathway in the presence of an antagonist - cell viability counter screen (AID 1259386);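 further: series mostly up to about 92 µM; cells exposed to compounds for 22 h at 37 °C before the viability read; nearly all actives have a fitted effect of over 30% in size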
Summary of the method: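 Steps: 5-day stripped-FBS culture; seed and incubate 24hr; add ICI-182,780 (10.0nM final); pin 15-point compound titration; incubate 22hr at 37C; add CellTiter-Fluor at 21hr; read fluorescence.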

[8] = target: Progesterone receptor (Homo sapiens) (UniProt P06401); assay: qHTS assay to identify small molecule agonists of the progesterone receptor (PR) signaling pathway (AID 1346784; calls by dose curve; further: nearly all actives have a fitted effect of over 30% in size)
Summary of the method: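 Seed PR-UAS-bla HEK 293T cells (2% charcoal-stripped FBS), incubate 6 hr at 37C; add compounds in DMSO, 16 hr at 37C; add LiveBLAzer B/G substrate, 2 hr RT; read fluorescence intensity.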

[9] = qHTS assay to identify small molecule antagonists of the progesterone receptor (PR) signaling pathway - cell viability counter screen (AID 1346798); further: series mostly up to about 92 µM; nearly all actives have a fitted effect of over 50% in size
Summary of the method: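 Measures cytotoxicity in parallel with the PR antagonist reporter read: HEK293T PR-UAS-bla cells get compound and R5020 for 16 hr, and remaining viable cells are quantified by CellTiter-Glo luminescence.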

[10] = qHTS assay to identify small molecule agonists of the progesterone receptor (PR) signaling pathway - cell viability counter screen (AID 1346799; calls by dose curve; further: nearly all actives have a fitted effect of over 45% in size)
Summary of the method: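 Using the same plates as the PR reporter screen, HEK293T PR-UAS-bla cells received compounds for 16 hr at 37C and were then lysed with CellTiter-Glo; luminescence was read 30 min later at room temperature.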

[11] = qHTS assay to identify small molecule antagonists of the TGF-beta/Smad signaling pathway - cell viability counter screen (AID 1346824); further: nearly all actives have a fitted effect of over 50% in size
Summary of the method: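 Cytotoxicity counter-screen run in the same wells as the beta-lactamase Smad reporter read: CellTiter-Glo luminescence after 30 min at room temperature. HEK 293T SBE-bla cells had 5 hr compound exposure at 37 C with TGF-beta1 (0.25 ng/mL stock).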

[12] = qHTS assay to identify small molecule agonists of the TGF-beta/Smad signaling pathway - cell viability counter screen (AID 1346829); further: top concentration of the series differs between compounds; nearly all actives have a fitted effect of over 45% in size
Summary of the method: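 CellTiter-Glo luminescence readout; SBE-bla HEK 293T cells, overnight plating, compound 5 hr at 37 C/5% CO2, then bla substrate 2 hr RT, then CellTiter-Glo 30 min RT.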

[13] = qHTS assay to identify small molecule agonists of the TGF-beta/Smad signaling pathway (AID 1346859; active means well fitted activation curve with a large enough effect in the signal ratio in the repeat runs, not every such curve was filed as active; the % refers to the signal ratio; further: series mostly up to about 77 µM)
Summary of the method: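 Beta-lactamase reporter activity downstream of Smad binding elements was measured in stably transfected HEK 293T cells; compounds were incubated for 5 hr, substrate for 2 hr at room temperature.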

[14] = qHTS assay to identify small molecule agonists or antagonists of the thyroid stimulating hormone receptor (TSHR) signaling pathway - wild type cell line counter screen (AID 1259384; calls by dose curve)
Summary of the method: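 Counter screen in untransfected Hek293: compounds (15-point titration, triplicate) plus phosphodiesterase inhibitor Ro20-1724 added after 18 h plating; 30 min RT. Intracellular cAMP via competitive d2/cryptate immunoassay, 1 h incubation.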

[15] = target: Thyrotropin receptor (Homo sapiens) (UniProt P16473); assay: qHTS assay to identify small molecule antagonists of the thyroid stimulating hormone receptor (TSHR) signaling pathway (AID 1259385; calls by dose curve; further: nearly all actives have a fitted effect of over 20% in size)
Summary of the method: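 Antagonist mode: compound-treated TSHR-expressing HEK293 cells were stimulated with 1.5 ng/mL TSH (final) in presence of Ro20-1724 for 30 min at RT. HTRF cAMP detection after 1 h; each compound tested at 15 concentrations, triplicate.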

[16] = target: Progesterone receptor (Homo sapiens) (UniProt P06401); assay: qHTS assay to identify small molecule antagonists of the progesterone receptor (PR) signaling pathway (AID 1346795; active means well fitted inhibition curve with a large enough effect in the signal ratio in the repeat runs, not every such curve was filed as active; the % refers to the signal ratio)
Summary of the method: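 Screening used a GripTite HEK293T line with PR-responsive UAS-beta-lactamase. Cells were challenged with compound in the presence of 1 nM R5020 final for 16 hr at 37C; B/G FRET substrate, 2 hr room temperature, fluorescence.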

[17] = target: Thyrotropin-releasing hormone receptor (Homo sapiens) (UniProt P34981); assay: qHTS assay to identify small molecule antagonists of the thyrotropin-releasing hormone receptor (TRHR) signaling pathway (AID 1346877; active means well fitted inhibition curve with a large enough effect in the repeat runs, not every such curve was filed as active; further: series mostly up to about 51 µM)
Summary of the method: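 Human TRHR in HEK293 cells; inhibition of the intracellular calcium rise triggered by 1 nM TRH was followed by fluorescence over 3 min. Compounds were run at 15 concentrations, three replicates each.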

[18] = target: Thyrotropin-releasing hormone receptor (Homo sapiens) (UniProt P34981); assay: qHTS assay to identify small molecule agonists of the thyrotropin-releasing hormone receptor (TRHR) signaling pathway (AID 1346891; calls by dose curve;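 further: HEK293 cells expressing TRHR with calcium dye readout; series mostly up to about 58 µM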)
Summary of the method: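 Overnight-plated (18 h, 37 °C, 5% CO2) TRHR-Hek293 cells; 2 h calcium dye at 37 °C; compound in DMSO; 3-min kinetic fluorescence read.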

[19] = target: Androgen receptor (Homo sapiens) (UniProt P10275); assay: qHTS assay to identify small molecule agonists of the androgen receptor (AR) signaling pathway in the presence of an antagonist (AID 1259381; calls by dose curve; further: nearly all actives have a fitted effect of over 15% in size)
Summary of the method: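 AR antagonist background: nilutamide 3.0uM final. Cell line: MDA-kb2, MMTV-driven luciferase, responsive to both AR and GR. Exposure 16hr, 37C, no CO2; ONE-Glo luminescence.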

Measured: Potency

Chain of Estrogen receptor beta (Homo sapiens) (Q92731 whole entry, looked up): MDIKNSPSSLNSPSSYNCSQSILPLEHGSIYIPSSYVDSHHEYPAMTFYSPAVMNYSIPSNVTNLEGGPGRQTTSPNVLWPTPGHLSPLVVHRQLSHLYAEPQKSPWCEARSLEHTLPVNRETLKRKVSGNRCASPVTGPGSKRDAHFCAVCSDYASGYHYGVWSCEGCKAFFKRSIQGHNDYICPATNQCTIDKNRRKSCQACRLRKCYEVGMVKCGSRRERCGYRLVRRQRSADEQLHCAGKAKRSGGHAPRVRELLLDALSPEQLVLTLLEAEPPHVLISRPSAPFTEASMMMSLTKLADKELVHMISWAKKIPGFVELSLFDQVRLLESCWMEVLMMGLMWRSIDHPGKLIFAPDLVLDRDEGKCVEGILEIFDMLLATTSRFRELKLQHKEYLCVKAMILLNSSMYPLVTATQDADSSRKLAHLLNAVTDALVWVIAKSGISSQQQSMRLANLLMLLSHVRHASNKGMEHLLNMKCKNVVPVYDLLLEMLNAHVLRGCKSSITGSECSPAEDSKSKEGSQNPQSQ
Chain of Thyrotropin-releasing hormone receptor (Homo sapiens) (P34981 whole entry, looked up): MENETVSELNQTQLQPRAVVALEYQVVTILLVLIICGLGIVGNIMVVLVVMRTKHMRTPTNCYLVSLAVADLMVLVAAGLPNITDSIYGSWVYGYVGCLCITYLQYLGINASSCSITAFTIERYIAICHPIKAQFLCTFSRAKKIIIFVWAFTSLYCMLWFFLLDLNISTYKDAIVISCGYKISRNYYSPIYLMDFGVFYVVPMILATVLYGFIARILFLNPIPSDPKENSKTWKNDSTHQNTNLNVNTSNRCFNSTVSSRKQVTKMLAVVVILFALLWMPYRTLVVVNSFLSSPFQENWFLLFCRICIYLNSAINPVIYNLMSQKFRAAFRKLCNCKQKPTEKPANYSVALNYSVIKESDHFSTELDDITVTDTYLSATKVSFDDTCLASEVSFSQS
Chain of Estrogen receptor (Homo sapiens) (P03372 whole entry, looked up): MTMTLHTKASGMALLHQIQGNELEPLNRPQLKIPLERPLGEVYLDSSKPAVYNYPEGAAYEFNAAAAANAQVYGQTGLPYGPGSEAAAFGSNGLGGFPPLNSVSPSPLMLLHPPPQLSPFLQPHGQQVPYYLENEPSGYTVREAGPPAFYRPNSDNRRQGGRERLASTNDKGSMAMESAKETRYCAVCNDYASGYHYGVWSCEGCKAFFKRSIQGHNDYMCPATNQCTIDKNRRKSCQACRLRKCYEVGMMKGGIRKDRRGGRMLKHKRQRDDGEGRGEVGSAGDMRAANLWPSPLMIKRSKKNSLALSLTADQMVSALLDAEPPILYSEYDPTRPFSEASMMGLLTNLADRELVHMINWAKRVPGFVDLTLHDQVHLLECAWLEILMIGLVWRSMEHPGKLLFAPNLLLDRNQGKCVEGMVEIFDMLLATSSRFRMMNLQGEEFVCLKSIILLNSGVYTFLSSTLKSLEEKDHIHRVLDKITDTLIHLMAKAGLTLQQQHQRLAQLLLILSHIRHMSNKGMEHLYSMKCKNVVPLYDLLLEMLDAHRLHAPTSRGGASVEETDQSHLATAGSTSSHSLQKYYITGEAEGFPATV
Chain of Progesterone receptor (Homo sapiens) (P06401 whole entry, looked up): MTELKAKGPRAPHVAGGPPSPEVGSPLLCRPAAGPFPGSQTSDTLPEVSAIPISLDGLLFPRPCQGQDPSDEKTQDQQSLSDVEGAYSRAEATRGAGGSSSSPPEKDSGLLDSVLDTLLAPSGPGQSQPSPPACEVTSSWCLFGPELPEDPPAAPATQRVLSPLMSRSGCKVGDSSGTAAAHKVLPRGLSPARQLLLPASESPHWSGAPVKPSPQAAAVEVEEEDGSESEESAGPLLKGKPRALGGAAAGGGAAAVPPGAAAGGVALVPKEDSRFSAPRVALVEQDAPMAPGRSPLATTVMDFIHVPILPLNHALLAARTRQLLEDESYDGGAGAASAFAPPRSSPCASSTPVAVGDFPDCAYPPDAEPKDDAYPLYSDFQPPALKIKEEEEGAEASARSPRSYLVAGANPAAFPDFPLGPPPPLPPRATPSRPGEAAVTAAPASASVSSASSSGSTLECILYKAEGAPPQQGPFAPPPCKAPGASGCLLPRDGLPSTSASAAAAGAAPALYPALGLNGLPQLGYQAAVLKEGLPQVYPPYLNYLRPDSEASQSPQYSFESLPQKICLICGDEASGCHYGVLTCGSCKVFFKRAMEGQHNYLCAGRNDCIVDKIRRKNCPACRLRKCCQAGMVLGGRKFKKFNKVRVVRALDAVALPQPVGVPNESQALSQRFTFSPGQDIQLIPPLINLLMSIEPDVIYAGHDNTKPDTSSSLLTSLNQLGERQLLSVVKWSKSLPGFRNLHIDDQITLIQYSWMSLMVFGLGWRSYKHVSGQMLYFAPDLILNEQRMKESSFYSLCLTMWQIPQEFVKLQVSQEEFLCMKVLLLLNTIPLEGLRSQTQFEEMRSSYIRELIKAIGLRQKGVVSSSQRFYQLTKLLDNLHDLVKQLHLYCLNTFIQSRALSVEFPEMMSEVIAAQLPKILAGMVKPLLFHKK
Chain of Thyrotropin receptor (Homo sapiens) (P16473 whole entry, looked up): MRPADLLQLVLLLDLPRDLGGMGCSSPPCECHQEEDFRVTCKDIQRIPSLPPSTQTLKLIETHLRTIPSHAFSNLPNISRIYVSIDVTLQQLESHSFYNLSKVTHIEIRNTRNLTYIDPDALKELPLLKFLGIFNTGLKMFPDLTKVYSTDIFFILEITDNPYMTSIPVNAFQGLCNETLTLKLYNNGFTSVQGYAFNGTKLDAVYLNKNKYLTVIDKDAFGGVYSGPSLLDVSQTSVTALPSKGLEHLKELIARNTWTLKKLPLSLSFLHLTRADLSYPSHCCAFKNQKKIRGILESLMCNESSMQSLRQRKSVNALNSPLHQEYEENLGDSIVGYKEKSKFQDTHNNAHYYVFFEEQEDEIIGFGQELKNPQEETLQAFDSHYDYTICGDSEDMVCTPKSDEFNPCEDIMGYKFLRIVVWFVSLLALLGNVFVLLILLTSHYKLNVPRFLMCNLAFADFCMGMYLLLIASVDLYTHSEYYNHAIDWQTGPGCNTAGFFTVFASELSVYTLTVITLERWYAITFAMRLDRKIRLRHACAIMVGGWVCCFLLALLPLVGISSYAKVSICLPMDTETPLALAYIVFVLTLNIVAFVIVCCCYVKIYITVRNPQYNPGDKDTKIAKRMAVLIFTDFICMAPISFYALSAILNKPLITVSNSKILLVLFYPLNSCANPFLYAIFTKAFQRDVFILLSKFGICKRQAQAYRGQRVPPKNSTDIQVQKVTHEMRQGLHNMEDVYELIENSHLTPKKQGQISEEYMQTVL
Chain of Androgen receptor (Homo sapiens) (P10275 whole entry, looked up): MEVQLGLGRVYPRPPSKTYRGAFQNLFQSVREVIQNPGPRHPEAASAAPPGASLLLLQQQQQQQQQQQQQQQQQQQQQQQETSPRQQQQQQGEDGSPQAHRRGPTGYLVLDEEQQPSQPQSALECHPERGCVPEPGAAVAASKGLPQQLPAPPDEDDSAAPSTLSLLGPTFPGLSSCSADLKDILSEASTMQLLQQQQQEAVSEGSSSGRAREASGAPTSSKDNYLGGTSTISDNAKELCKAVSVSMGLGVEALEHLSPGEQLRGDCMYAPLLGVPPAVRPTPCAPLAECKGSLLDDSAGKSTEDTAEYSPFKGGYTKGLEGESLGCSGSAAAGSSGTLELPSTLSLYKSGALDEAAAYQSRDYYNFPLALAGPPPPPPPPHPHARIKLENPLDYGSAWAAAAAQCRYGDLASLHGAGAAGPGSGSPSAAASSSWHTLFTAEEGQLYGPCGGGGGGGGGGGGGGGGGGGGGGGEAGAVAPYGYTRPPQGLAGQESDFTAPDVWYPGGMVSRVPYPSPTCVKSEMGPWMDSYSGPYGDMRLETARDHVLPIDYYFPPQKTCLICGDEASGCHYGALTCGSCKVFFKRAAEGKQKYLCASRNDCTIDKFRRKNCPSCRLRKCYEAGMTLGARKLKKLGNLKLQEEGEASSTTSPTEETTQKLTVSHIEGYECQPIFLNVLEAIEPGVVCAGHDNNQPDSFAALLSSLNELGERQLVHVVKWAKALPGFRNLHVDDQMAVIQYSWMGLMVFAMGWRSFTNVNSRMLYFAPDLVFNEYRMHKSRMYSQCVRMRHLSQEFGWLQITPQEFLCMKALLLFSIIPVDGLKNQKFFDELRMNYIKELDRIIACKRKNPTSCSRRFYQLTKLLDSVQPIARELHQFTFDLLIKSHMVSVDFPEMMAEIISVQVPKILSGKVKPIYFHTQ

O=C([O-])c1ccccn1.O=C([O-])c1ccccn1.O=C([O-])c1ccccn1.[Cr+3]
inactive: [1] | [2] | [3] | [4] | [5] | [6] | [7] | [8] | [9] | [10] | [11] | [12] | [13]

Cc1nc(N(C)C)nc(OC(=O)N(C)C)c1C
inactive: [1] | [2] | [3] | [5] | [6] | [14] | [15] | [7] | [8] | [16] | [9] | [10] | [11] | [12] | [13] | [17] | [18]

CC(C)(C)NCC(O)c1cc(Cl)c(N)c(C(F)(F)F)c1 (configuration not stated)
inactive: [1] | [2] | [3] | [4] | [19] | [5] | [6] | [15] | [8] | [16] | [9] | [10] | [11] | [12] | [13] | [17] | [18]

CN[C@@H](C)[C@H](O)c1ccccc1
inactive: [1] | [2] | [3] | [4] | [5] | [6] | [14] | [15] | [7] | [8] | [16] | [9] | [10] | [11] | [12] | [13] | [17] | [18]

CC(Cl)C(=O)O (configuration not stated)
inactive: [1] | [3] | [4] | [19] | [5] | [14] | [15] | [8] | [16] | [9] | [10] | [11] | [12] | [13] | [17] | [18]

CC(=O)OC(c1ccccc1)C(Cl)(Cl)Cl (configuration not stated)
inactive: [1] | [3] | [4] | [5] | [6] | [14] | [7] | [9] | [10] | [11] | [12]
